Source: the OligoGym collection

These sequences were tested against CBL (assay: pooled miR-30 sensor sort-seq; sequence = guide strand). Conditions: shRNA.
Also: reference of the scale not given here.

Question: With TTGCTTAGTTTTCTTCATCAAA as the sequence, how does the sensor-assay potency score (higher = more potent) read?
Answer: -1.12

Question: Which sensor-assay potency score (higher = more potent) does the source give for ATGCACTTCATGTAGAGCCTGT here?
Answer: 0.672

Question: For ATCTTGACAAGATAGTACGGAG, which sensor-assay potency score (higher = more potent) is on record?
Answer: -1.09

Question: Which sensor-assay potency score (higher = more potent) does the source give for TTTCACTTCGTCATACGTCAAA here?
Answer: -0.674

Question: Which sensor-assay potency score (higher = more potent) does the source give for TTACATAGTTGGAATGTGGAGC here?
Answer: 0.417

Question: For TCACCATCCAGAGACAACCAGC, which sensor-assay potency score (higher = more potent) is on record?
Answer: -1.24

Question: TTTGGGTTCTGACACAACCGCA was tested. Which sensor-assay potency score (higher = more potent) did it give?
Answer: -1.29

Question: TACAGCTATCAATCTGCTGGTC was tested. Which sensor-assay potency score (higher = more potent) did it give?
Answer: -0.313

Question: Which sensor-assay potency score (higher = more potent) does the source give for TTGGGTTCTGACACAACCGCAC here?
Answer: 0.227

Question: Which sensor-assay potency score (higher = more potent) does the source give for TTGTTGTAGGATCACCATCCAG here?
Answer: -1.34

Question: Which sensor-assay potency score (higher = more potent) does the source give for TGAGGGAACACATACTCGCTGC here?
Answer: -0.456

Question: How did the sensor-assay potency score (higher = more potent) turn out when TATCTTGACAAGATAGTACGGA was run?
Answer: 0.0663

Question: For TTATACATTGCTTCATACGTAC, which sensor-assay potency score (higher = more potent) is on record?
Answer: -0.141

Question: For TTGAGGGAACACATACTCGCTG, which sensor-assay potency score (higher = more potent) is on record?
Answer: -0.612

Question: How did the sensor-assay potency score (higher = more potent) turn out when AAATTCTCCATAAACACCCTAA was run?
Answer: -0.0479

These sequences were tested against CBR1 in the same assay as above. Conditions: shRNA.

Question: Which sensor-assay potency score (higher = more potent) does the source give for ATCGTCGATGTCCAGCTGGTGG here?
Answer: -1.35

Question: For TTCTCTGAAACAAATTGTCCAT, which sensor-assay potency score (higher = more potent) is on record?
Answer: -0.572

Question: Which sensor-assay potency score (higher = more potent) does the source give for TTACGTAGTCAACTGAGTGCGT here?
Answer: 0.669

Question: With TTATTAGAGGGAGTAATTCTGT as the sequence, how does the sensor-assay potency score (higher = more potent) read?
Answer: -0.254

Question: For TAGTACATTAGTGAGTGCTAAT, which sensor-assay potency score (higher = more potent) is on record?
Answer: -1.35

Question: Which sensor-assay potency score (higher = more potent) does the source give for ATTCTGTGCACACATCTCGGGT here?
Answer: -0.951

Question: With TAATTCTGTGCACACATCTCGG as the sequence, how does the sensor-assay potency score (higher = more potent) read?
Answer: -0.638

Question: With TCATCGTCACTTCAGCTTGAAT as the sequence, how does the sensor-assay potency score (higher = more potent) read?
Answer: -1.32

Question: Which sensor-assay potency score (higher = more potent) does the source give for TTGAATATGAAAGGGTGTGGGA here?
Answer: 0.163

Question: With TTGTTTTCATCGTCACTTCAGC as the sequence, how does the sensor-assay potency score (higher = more potent) read?
Answer: -0.315

Question: TCTGTGCACACATCTCGGGTAC was tested. Which sensor-assay potency score (higher = more potent) did it give?
Answer: -0.133

Question: TTTGTTTTCATCGTCACTTCAG was tested. Which sensor-assay potency score (higher = more potent) did it give?
Answer: 0.571

Question: Which sensor-assay potency score (higher = more potent) does the source give for TTCAGGAGGATCTTGTCCCCTT here?
Answer: -0.643

Question: Which sensor-assay potency score (higher = more potent) does the source give for TATTAGAGGGAGTAATTCTGTG here?
Answer: -0.602

Question: TATGACATTGTAAATGCCCTTT was tested. Which sensor-assay potency score (higher = more potent) did it give?
Answer: -0.242

Question: AATTCTGTGCACACATCTCGGG was tested. Which sensor-assay potency score (higher = more potent) did it give?
Answer: -0.452

Question: Which sensor-assay potency score (higher = more potent) does the source give for TTCTGTGCACACATCTCGGGTA here?
Answer: 0.677

Question: Which sensor-assay potency score (higher = more potent) does the source give for TTAGTAGTACATTAGTGAGTGC here?
Answer: -0.244

Question: TAAGAGATCATTTTTTTTCTTA was tested. Which sensor-assay potency score (higher = more potent) did it give?
Answer: 0.534

Question: How did the sensor-assay potency score (higher = more potent) turn out when TCTCTGAAACAAATTGTCCATG was run?
Answer: -1.29

Question: Which sensor-assay potency score (higher = more potent) does the source give for TTCAGCTTGAATATGAAAGGGT here?
Answer: 0.264

Question: With TTTTCATCGTCACTTCAGCTTG as the sequence, how does the sensor-assay potency score (higher = more potent) read?
Answer: -0.702

Question: How did the sensor-assay potency score (higher = more potent) turn out when TCAGTGATGGTCTCACTGCGGA was run?
Answer: -1.01

Question: For TCAATTAGTAGTACATTAGTGA, which sensor-assay potency score (higher = more potent) is on record?
Answer: 0.828
